Most compounds without a hit are left out; they make up all but 11% or so of the library.
Gal4-VP16 FLuc: Gal4-VP16 reporter inhibition counter-screen. hit rate 3.5% among 310,000. Potency, µM (titrated, usually from 53.6 µM), inactives show at the highest dose activity, negative = inhibition, most hits filed as inhibitors. Drosophila S2 Gal4-VP16 UAS-luciferase, luminescence, 20 h;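 note: Gal4-VP16 expression switched on by copper sulfate through the metallothionein promoter; potency is the fitted concentration of half-maximal effect; % is set by controls: 0 for no effect and ±100 for the full control effect; nearly all actives have a fitted effect of over 50% in size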
RORg inh: blocks mouse ROR gamma transcriptional activity. Drosophila S2 Gal4-RORgamma UAS-luciferase reporter, 20 h. Potency, µM (highest dose often 53.6 µM), for inactives: top-dose activity change, negative = inhibition, hits mostly inhibitors. hit rate 5.4% among 310,000. AID 2551; note: potency is the fitted concentration of half-maximal effect; % is set by controls: 0 for no effect and ±100 for the full control effect; nearly all actives have a fitted effect of over 60% in size
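Drosophila Schneider cells stably carrying a metallothionein-driven Gal4 DBD–ROR gamma fusion and a UAS-Photinus luciferase reporter were exposed to compound for 1 hr, then induced with copper sulfate (700 uM final) for 20 hr at ambient temperature before luminescence reading.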
MCF10A rerep: DNA re-replication induction in MCF 10a cells | MCF 10A DNA re-replication, Hoechst nuclear intensity, 48 h | Potency, µM (top dose mostly 46.1 µM), inactives show top-dose activity, positive = re-replication, usual class: activators | AID 624296 | hit rate 2.9% among 350,000; note: potency is the fitted concentration of half-maximal effect; % of control where 0% means no effect; nearly all actives have a fitted effect of over 50% in size
SW480 rereplic: DNA re-replication induction in SW480 cells. hit rate 1.8% among 340,000. Potency, µM (series often up to 46.1 µM), inactives show top-dose re-replication activation, most hits filed as activators. SW480 DNA re-replication, Hoechst DNA content imaging, 48 h; note: potency is the fitted concentration of half-maximal effect; % of control where 0% means no effect; nearly all actives have a fitted effect of over 55% in size
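Cells (250 per well) received 23 nL compound or DMSO by pin tool and were kept 48 hr at 37 C, 5% CO2. Nuclei were then stained with Hoechst for 40 min and scanned for DNA content.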
IL-1B inflam inh: inhibitors of inflammasome signaling (IL-1 beta secretion). hit rate 4.7% among 360,000. THP-1 LPS/ATP IL-1B secretion, AlphaLISA, 16 h; active compounds read low. activity change, % at 57.5 µM; in the data active = activity change below about -50%; inconclusive = mostly about -30% to -49%; note: % is set by controls: 0 for no effect and ±100 for the full control effect
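Secreted IL-1B measured by AlphaLISA bead assay after 16 h compound exposure of THP-1 cells; compounds (final up to 57.5 uM) added 1 h before LPS (250 ng/mL) and ATP (1.25 mM) stimulation; lower signal means less secretion.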
Starred values were filed as active, the others as inactive; ? = inconclusive; · = no result given. Unless noted, calls come from the whole dose curve; as a rule, active = well fitted curve in the direction sought with a large enough effect; inconclusive = small, poorly fitted or top-dose-only effect, or another doubt; inactive = no such curve, though single readings can be large; an effect the other way counts as inactive or inconclusive.

SMILES	Gal4-VP16 FLuc	RORg inh	MCF10A rerep	SW480 rereplic	IL-1B inflam inh
COc1ccc(NC(=O)CSc2nnnn2C2CCCC2)cc1S(=O)(=O)N1CCOCC1	·	·	·	·	1
COc1ccccc1NC(=O)c1nc(S(=O)(=O)Cc2ccccc2)ncc1Cl	5µM*	7.1µM*	?	?	-102*
CC(OC(=O)c1cc(=O)c2cc(Cl)ccc2o1)C(=O)N1CCCC1 (stereo not given)	·	·	?	-83%	14
Oc1ccc(N=Nc2n[nH]c(-c3ccccc3)n2)cc1	-27%	?	?	-6%	17
CNc1ncnc2c1ncn2[C@H]1CN(Cc2ccc(-c3ccccc3)cc2)C[C@@H](CO)O1	·	·	·	·	1
O=C(Nc1ccc(CN2CCOCC2)cc1)c1cc2ccccn2n1	20µM*	10µM*	23%	4%	28
Cc1ccc(-n2nnnc2SCC(=O)NCC2(N3CCOCC3)CCCCC2)c(C)c1	·	·	?	-4%	-13
O=C(CNC(=O)c1ccc(F)cc1)N/N=C/c1cc(Br)ccc1OCc1ccccc1	-6%	22%	16%	?	?
COc1ccc(C[C@H](N)C(=O)N[C@H]2[C@@H](O)[C@H](n3cnc4c(N(C)C)ncnc43)O[C@@H]2CO)cc1	·	·	?	?	-90*
c1ccc(CCn2cccc2)nc1	·	·	1%	0%	-2
O=[N+]([O-])c1ccc(N2CCN(Cc3ccccc3)CC2)c2c1no[n+]2[O-]	·	·	·	·	-87*
CCCN(CCC)CCCNc1ccc(C(=O)Nc2cccc(OC)c2)cc1[N+](=O)[O-]	-14%	-9%	13%	?	-81*
COc1ccccc1-c1cccc2nccn12	·	·	·	·	-1
O=C(Nc1ccc(Cl)cc1Cl)c1cccc(N2C(=O)C=CC2=O)c1	-4%	4%	13µM*	8.2µM*	0
O=C(NC1CCCCC1)N1CCN(c2nc(-c3ccccc3)cs2)CC1	?	11µM*	?	1%	-64*
CCCCN(C(=O)CCCSc1nc2ccccc2[nH]1)c1c(N)n(Cc2ccccc2)c(=O)[nH]c1=O	-3%	-16%	8%	-3%	-90*
COc1ccc(C(=S)N2CCCCC2)cc1Br	-5%	-9%	-3%	0%	3
